Results filed as inconclusive are left out. Calls of active or inactive are those of the source. Unless noted, the call rests on the fitted dose curve; in most records, active means well fitted curve in the direction sought with a large enough effect; inconclusive means small, poorly fitted or top-dose-only effect, or another doubt; inactive means no such curve, though single readings can be large; an effect the other way counts as inactive or inconclusive.

A short description of test [1]: qHTS to identify inhibitors of the type 1 interferon - major histocompatibility complex class I in skeletal muscle: primary screen against the NCATS LOPAC collection (AID 1347405).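 Further: lytic HiBiT luminescence reporting HLA-B protein level.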 Put shortly:
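Cells: C25cl48 human myoblasts, HiBiT-tagged HLA-B*08:01, stimulated with IFN-beta 4.0 ng/ml. Compounds are titrated 1:4.3 over 7 points from 46 uM final and incubated 24 hrs; endogenous MHC class I is quantified by HiBiT lytic luminescence.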
On the technique in general: qHTS replaces the single test concentration by a dilution series.

Test [2] can be described thus: qHTS for inhibitors of adenylyl cyclases using a fission yeast platform: a pilot screen against the NCATS LOPAC library (AID 1347410). In short, it runs like this: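 Fission yeast qHTS: CHP2027 cells (AC9-GNAS-PDE4D2, fbp1-GFP), 5x10^6 cells/mL working density, EMM + His/Lys/Ura; LOPAC at up to 57 µM final; 18 h dark, 30C; GFP by laser cytometry. DPI positive control, DMSO vehicle.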

The nature of test [3]: Validation qHTS assay for inhibitors of Activation Induced Cytidine Deaminase (AID): UDG Counterscreen signal (AID 1347427). Put shortly:
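Counterscreen read of UDG activity (2 U/mL, 4/3x) in the FRET deamination format with AID (1 uM, 4/3x), DJC20/DJC23 substrates (250 nM, 4x), 4 h at room temperature. NaOH stop, fluorescence at 560 ex/665 em.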

Test [4] concerns the target Single-stranded DNA cytosine deaminase (Homo sapiens) (UniProt Q9GZX7). Description: Validation qHTS assay for inhibitors of Activation Induced Cytidine Deaminase (AID): AID signal (AID 1347429). Further: potency means the concentration at half of the fitted maximal effect. Put shortly: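 In this coupled qHTS, AID deaminates a FRET-labelled ssDNA substrate in the presence of UDG over 4 hr at room temperature. Compounds span up to 114 uM final.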

A short description of test [5]: Primary qHTS for inhibitors of La Crosse Virus (LACV) - induced cell death in SH-SY5Y cells (AID 1508616).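 Further: top concentration of the series differs between compounds; higher means more rescue of cells from virus-induced death.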 Put shortly: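 Readout was luminescence from ATPLite 1step added after a 6-day LACV infection (0.01 MOI) of SH-SY5Y cells that had received pin-transferred compound 24 hr after seeding.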
The target of test [6] is Calcium and integrin-binding protein 1 (Homo sapiens) (UniProt Q99828). Description: Validation qHTS for Identification of Calcium Integrin Binding protein 1 (CIB1) Competitor (AID 1508618). Further: potency means the concentration at half of the fitted maximal effect. In short, it runs like this:
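CIB1-GST (1 uM final) in 5 mM HEPES pH 7.4, 125 mM NaCl, 5 mM CaCl2, 0.01% Tween20 was preincubated 15 min at room temperature with compound (up to 114 uM), then FITC-alphaIIb peptide (100 nM) added for 15 min; fluorescence polarization read.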

The nature of test [7]: qHTS to identify inhibitors of the type 1 interferon - major histocompatibility complex class I in skeletal muscle: primary screen against the NCATS Mechanism Interrogation Plate v5.0 (MIPE) Libary (AID 1347411). Further: nearly all actives have a fitted effect of over 65% in size. Put shortly: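 Cells were genome-edited human myoblasts carrying a HiBit tag on endogenous HLA-B. They were treated with IFN-beta (4.0 ng/ml) and titrated compounds (top 46 uM) for 24 hrs before lytic HiBiT detection.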

Test [8] in a line: qHTS for inhibitors of Rabies Virus screened against the NCATS CANVASS Library (AID 1347402; calls by dose curve; further: series mostly up to about 46 µM).
The nature of test [9]: Primary qHTS for Huh7 cytotoxicity: counterscreen for inhibitors of MERS-S pseudotyped particle cell entry (AID 1479147; calls by dose curve). The conditions noted are these: outcome: dose series up to 57.1 µM unless noted.
Test [10] is described as follows: Primary qHTS for inhibitors of MERS-S pseudo-typed particle cell entry (AID 1479149; calls by dose curve; further: nearly all actives have a fitted effect of over 60% in size). The settings on record: outcome: dose series up to 57.1 µM unless noted.
Test [11] in a line: Primary qHTS for Vero E6 cytotoxicity: counterscreen for inhibitors of SARS-S pseudo-typed particle cell entry (AID 1479150; calls by dose curve).
Test [12] has as its target Calcium and integrin-binding protein 1 (Homo sapiens) (UniProt Q99828). As to the kind of experiment: Primary qHTS for Identification of Calcium Integrin Binding Protein 1 (CIB1) Competitor (AID 1508620).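 Further: GST tagged CIB1 binding a fluorescein labelled alphaIIb integrin peptide tracer; top concentration of the series differs between compounds.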 In short, it runs like this: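 Fluorescence polarization competition: CIB1-GST (1 uM final) preincubated with compound 15 min at room temperature, then FITC-labeled alphaIIb peptide (100 nM final) added for another 15 min. Polarization read at Ex 480/Em 540.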

A short description of test [13]: Redox Reaction Profiling qHTS: Assay Interference Panel against the NCATS CANVASS Library (AID 1347401). Put shortly: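 Resazurin (5 uM) conversion to resorufin measured with 200 uM DTT in 50 mM HEPES pH 7.3, 50 mM NaCl. Compounds tested in 11-point qHTS series. Fluorescence (ex 525/em 598 nm) read before and after 15 min dark incubation.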
Test [14] can be described thus: Primary qHTS for inhibitors of SARS-S pseudo-typed particle cell entry (AID 1479145; calls by dose curve; further: series mostly up to about 57 µM; nearly all actives have a fitted effect of over 45% in size). The conditions noted are these: outcome: dose series up to 57.1 µM unless noted.

Chain of Calcium and integrin-binding protein 1 (Homo sapiens) (Q99828 whole entry, looked up): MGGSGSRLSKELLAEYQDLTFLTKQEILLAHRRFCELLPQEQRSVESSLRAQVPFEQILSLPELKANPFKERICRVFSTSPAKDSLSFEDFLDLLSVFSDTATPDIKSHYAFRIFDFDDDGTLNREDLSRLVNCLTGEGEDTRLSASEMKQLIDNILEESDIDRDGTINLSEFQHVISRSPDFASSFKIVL
Chain of Single-stranded DNA cytosine deaminase (Homo sapiens) (Q9GZX7 whole entry, looked up): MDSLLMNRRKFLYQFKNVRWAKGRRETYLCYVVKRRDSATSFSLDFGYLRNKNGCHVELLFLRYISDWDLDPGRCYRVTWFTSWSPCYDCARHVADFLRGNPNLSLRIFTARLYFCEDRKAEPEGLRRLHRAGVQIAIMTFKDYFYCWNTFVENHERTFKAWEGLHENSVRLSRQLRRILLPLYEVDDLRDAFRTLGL

For `OC1CCCCC1N1CCC(c2ccccc2)CC1` (configuration not stated), the Potency result in [1], in test [3], in test [4], in [5] and in test [6] was “inactive” each time. Also, in test [2], the call was inactive.
Regarding `CC(=O)c1c(O)c(C)c(O)c(Cc2c(O)c3c(c(C(=O)/C=C/c4ccccc4)c2O)OC(C)(C)C=C3)c1O`, the Potency result in [1], in test [3] and in test [5] was “inactive” in each case. Also, the result in test [2] and in test [7] was inactive. In test [4], the Potency is 31.6 µM (active).
In the case of `Cc1o[nH]c(=O)c1CC(N)C(=O)O` (configuration not stated), the Potency entry in test [1], in [3], in test [4], in test [5] and in test [6] was “inactive” throughout. The compound was classed as inactive in test [2].
Regarding `CCS(=O)(=O)Nc1cccc(C(=C2CCCCC2)c2cnc[nH]2)c1`, the Potency result in [1], in test [3], in test [4], in test [5] and in test [6] was “inactive” throughout. Moreover, the compound was called inactive in test [2].
With `[Cl-].[Cl][Pt].[NH2-].[NH2-].c1ccncc1`, the Potency result in test [1] is “inactive”. The compound was classed as inactive in test [2].
Consider `C[N+](C)(C)CCOC(=O)CBr`, for which the Potency entry in test [1], in test [3], in test [4], in test [5] and in test [6] was “inactive” in each case. In test [2], the outcome was inactive.
`NC(=O)c1ccc(OCC(O)CN2CC=C(c3ccc(F)cc3)CC2)cc1` (configuration not stated): the Potency result in [1], in [3], in [4], in test [5] and in [6] was “inactive” each time. In addition, in test [2], the call was inactive.
On to `CC(N)Cc1c[nH]c2ccc(OCc3cccs3)cc12` (configuration not stated), for which the Potency entry in test [1], in test [3], in [4], in test [5] and in [6] was “inactive” each time. Moreover, the outcome in [2] was inactive.
For the compound `CCCN1CC[C@@H]2c3cc(O)ccc3CC[C@@H]21`, the Potency result in test [1], in [3], in [4], in [5] and in test [6] was “inactive” throughout. Moreover, in test [2], the call was inactive.
Consider `Cc1[nH]c2ccc(O)cc2c1CCN`, for which the Potency entry in [1], in test [3], in test [4], in test [5] and in test [6] was “inactive” throughout. Further, the outcome in test [2] was inactive.
On to `C[C@H](N)Cc1cccc(C(F)(F)F)c1`, for which the Potency entry in test [1], in test [3], in test [4], in [5] and in [6] was “inactive” throughout. Further, the compound was called inactive in [2].
`C#CCN[C@H](C)Cc1ccccc1`: the Potency result in [1], in test [3], in [4], in test [5] and in test [6] was “inactive” throughout. Also, in test [2], the compound was called inactive.
For `CC12NC(Cc3ccccc31)c1ccccc12` (configuration not stated), the Potency entry in test [1], in test [3], in [4], in [5] and in [6] was “inactive” in each case. Further, the compound was classed as inactive in test [2].
With `c1ccc2cc(CC3=NCCN3)ccc2c1`, the Potency result in test [1], in test [3], in test [4], in test [5] and in test [6] was “inactive” each time. Also, the call in [2] was inactive.
Consider `O=C1C[C@@H]2OCC=C3CN4CC[C@]56c7ccccc7N1[C@H]5[C@H]2[C@H]3C[C@H]46`, for which the compound was called inactive in test [8], in [9] and in test [10]. Besides, the Potency result in test [11] and in test [12] was “inactive” each time.
Regarding `Clc1cc(I)cc(Cl)c1NC1=NCCN1`, the Potency entry in [1], in [3], in test [4], in test [5] and in test [6] was “inactive” each time. Also, the result in test [2] was inactive.
For the compound `NCCc1c[nH]c2ccc(C(N)=O)cc12`, the Potency entry in [1], in test [3], in test [4], in [5] and in [6] was “inactive” in each case. For the same compound, the outcome in test [2] was inactive.
With `CC(=O)OCC1=C(C(=O)O)N2C(=O)[C@@H](NC(=O)CCC[C@@H](N)C(=O)O)[C@H]2SC1`, the Potency entry in test [1], in test [3], in test [4], in test [5] and in test [6] was “inactive” in each case. Besides, the outcome in test [2] was inactive.
Consider `N[C@@]1(C(=O)O)CC[C@@H](C(=O)O)C1`, for which the Potency entry in test [1], in test [3], in [4], in test [5] and in [6] was “inactive” throughout. Besides, the compound was called inactive in test [2].
Take `NCCc1ccc(S(=O)(=O)F)cc1`: the Potency entry in test [1], in [3], in test [4], in test [5] and in test [6] was “inactive” each time. In test [2], the call was inactive.
In the case of `N=C(N)c1ccc(CS(=O)(=O)F)cc1`, the Potency entry in [1], in test [3], in [4], in test [5] and in [6] was “inactive” each time. The compound was called inactive in test [2].
In the case of `NCC(CP(=O)(O)O)c1ccc(Cl)cc1` (configuration not stated), the Potency result in test [1], in test [3], in [4], in test [5] and in [6] was “inactive” each time. Further, in test [2], the call was inactive.
On to `Oc1ccc2c3c1O[C@H]1c4oc5ccccc5c4C[C@@]4(O)C(C2)N(CC2CC2)CCC314` (some centres not stated), for which the Potency entry in test [1], in test [3], in [4], in test [5] and in [6] was “inactive” each time. Moreover, the compound was classed as inactive in [2].
For `CC(Cc1ccc(OCC(=O)O)cc1)NCC(O)c1cccc(Cl)c1` (configuration not stated), the Potency entry in [1], in [3], in [4], in [5] and in test [6] was “inactive” in each case. The outcome in test [2] was inactive.
For the compound `COc1ccc(CNC(=O)/C=C/c2ccc3[nH]cc(CCN(C)C)c3c2)cc1`, the Potency entry in test [1], in [3], in test [4], in [5] and in test [6] was “inactive” throughout. Moreover, in test [2], the outcome was inactive.
`NNC(N)=O`: the Potency result in test [1], in test [3], in [4], in test [5] and in test [6] was “inactive” in each case. Also, the compound was classed as inactive in [2].
`CC(C)NP(=O)(NC(C)C)OP(=O)(NC(C)C)NC(C)C`: the Potency result in test [1], in test [3], in test [4], in test [5] and in [6] was “inactive” each time. Further, the result in test [2] was inactive.
On to `C[N+]1(C)C2CCC1CC(OC(=O)c1c[nH]c3ccccc13)C2` (configuration not stated), for which the Potency entry in [1], in test [3], in test [4], in [5] and in test [6] was “inactive” each time. Besides, the outcome in [2] was inactive.
Regarding `COc1ccc2[nH]cc(CCN)c2c1`, the call in test [13], in [8] and in test [2] was inactive. The Potency result in test [1], in [3], in [4], in [5] and in [6] was “inactive” each time.
Consider `NC(Cc1cc(O)c(O)cc1O)C(=O)O` (configuration not stated), for which the Potency result in test [1], in test [3] and in test [5] was “inactive” throughout. Besides, the result in test [2] was inactive. For the same compound, the figures for the Potency in test [4] and in test [6] were 3.98 µM (active) and 35.5 µM (active), respectively.
`COc1ccc(OC)c(C(O)C(C)N)c1` (configuration not stated): the Potency result in [1], in test [3], in test [4], in test [11], in test [5] and in test [6] was “inactive” each time. The compound was called inactive in test [2], in test [14], in test [9] and in test [10].

These data come from PubChem BioAssay (NCATS).
